# TDP1 cell CPT = growth inhibition of DT40 Tdp1-/-;hTDP1 cells with camptothecin (screen for TDP1 inhibitors); chicken DT40 Tdp1-/-;hTDP1 cells + 20 nM CPT, ATP luminescence, 48 h; Potency, µM (highest dose often 46.2 µM), actives largely listed as inhibitors; AID 686979; 12% of 420,000 active; note: nearly all actives have a fitted effect of over 55% in size
#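 Chicken DT40 Tdp1-/- cells stably complemented with human TDP1 were seeded at 400 cells/well in medium containing 20 nM camptothecin, exposed to pin-transferred compounds, and grown at 37 °C for at least 48 hr. Viability was read as ATP luminescence.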
# HepG2 tox = counter-screen for TGF-b inhibitors: cytotoxicity in HepG2 cells | HepG2 CAGA-GFP viability, ATP luminescence, 18 h | Potency, µM (series often up to 46.1 µM), actives largely listed as cytotoxic | 0.76% of 410,000 active | AID 588856
#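 HepG2 CAGA-GFP cells (1000/well, DMEM with 1% FBS) received compound, then TGF-beta at 500 pg/mL final, and were incubated 18 hours at 37 degrees C. Viability was read by CellTiter-Glo luminescence. Media-only wells were set as complete cell-killing and DMSO as no toxicity.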
# IL1B secr inh = inhibitors of inflammasome signaling (IL-1 beta secretion). AID 743279. activity change, % at 57.5 µM. 4.7% of 360,000 active. THP-1 LPS/ATP IL-1B secretion, AlphaLISA, 16 h; hits give low values; in the data active = activity change below about -50%; inconclusive = mostly about -30% to -49%
#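 Secreted IL-1B measured by AlphaLISA bead assay after 16 h compound exposure of THP-1 cells; compounds (final up to 57.5 uM) added 1 h before LPS (250 ng/mL) and ATP (1.25 mM) stimulation; lower signal means less secretion.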
# DT40 TDP1 no CPT = qHTS for Inhibitors of human tyrosyl-DNA phosphodiesterase 1 (TDP1): qHTS in cells in absence of CPT. Potency, µM (doses to about 46.2 µM), most hits filed as inhibitors. 15% of 420,000 active. DT40 Tdp1-/- hTDP1 cells, no CPT, ATP luminescence, 48 h. AID 686978, 2013; note: nearly all actives have a fitted effect of over 55% in size
#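 No-CPT arm: Tdp1-/-;hTDP1 DT40 cells (400/well) plus compounds, incubated ≥48 hr at 37 °C. Readout CellTiter-Glo luminescence.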
# TGFb SMAD3 inh = TGF-b pathway inhibition. Potency, µM (top dose mostly 46.1 µM), hits mostly inhibitors. HepG2 CAGA-GFP TGF-b/SMAD3 reporter, GFP fluorescence, 18 h; TGF-beta stimulated, 500 pg/mL final. AID 588855. 1.2% of 410,000 active; note: nearly all actives have a fitted effect of over 65% in size
#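 Smad-responsive CAGA-GFP expression was quantified in HEPG2 cells exposed to compounds and 500 pg/mL final TGF-beta for 18 h at 37 degrees C; unstimulated wells defined full inhibition.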
# ASM inhibitor = human S-ASM enzyme inhibition | P17405 | placental ASM, HMU-PC fluorogenic substrate, 60 min | Potency, µM (top dose mostly 57.5 µM), hits mostly inhibitors | 0.006% of 340,000 active | AID 504937
# Target sequence (P17405 47-631 limits assumed): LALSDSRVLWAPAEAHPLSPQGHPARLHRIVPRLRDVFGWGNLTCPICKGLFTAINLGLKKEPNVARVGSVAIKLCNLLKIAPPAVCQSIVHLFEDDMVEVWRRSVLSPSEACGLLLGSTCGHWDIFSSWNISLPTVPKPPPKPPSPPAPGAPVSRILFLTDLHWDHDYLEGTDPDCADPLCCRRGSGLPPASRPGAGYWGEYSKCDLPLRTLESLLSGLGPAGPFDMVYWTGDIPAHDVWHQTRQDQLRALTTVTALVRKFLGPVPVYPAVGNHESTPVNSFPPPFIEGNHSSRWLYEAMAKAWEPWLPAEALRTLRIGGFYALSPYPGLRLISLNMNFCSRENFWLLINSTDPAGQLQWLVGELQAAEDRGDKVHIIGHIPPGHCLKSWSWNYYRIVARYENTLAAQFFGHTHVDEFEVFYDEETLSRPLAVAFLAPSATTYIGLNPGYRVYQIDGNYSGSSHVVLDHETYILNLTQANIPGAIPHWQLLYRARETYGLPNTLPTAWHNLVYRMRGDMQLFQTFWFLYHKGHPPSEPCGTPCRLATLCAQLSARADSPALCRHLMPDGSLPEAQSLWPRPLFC
#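 Steps: dispense placental human ASM, pin compound, wait 10 min at room temperature, add HMU-PC0 substrate at 9 uM final, incubate 60 min at 37 °C, add stop solution raising pH to 10, read fluorescence.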
# Hits are given with their value; - = inactive; ? = inconclusive; . = no result shown; ! = a repeat was not active. Hits are enriched below; roughly 19% of the tested compounds scored in any of these assays. Unless noted, calls come from the whole dose curve; as a rule, active = well fitted curve in the direction sought with a large enough effect; inconclusive = small, poorly fitted or top-dose-only effect, or another doubt; inactive = no such curve, though single readings can be large; an effect the other way counts as inactive or inconclusive.
SMILES,TDP1 cell CPT,HepG2 tox,IL1B secr inh,DT40 TDP1 no CPT,TGFb SMAD3 inh,ASM inhibitor
N#Cc1ccc(C(C(=O)NC2CCCCC2)n2c(=O)c(-c3ccccc3)nc3ccccc32)cc1 (stereo not given),?,.,-,?,.,.
CCN1CCN(c2ccc(S(=O)(=O)N3CCCCC3)cc2NC(=O)c2cccc(C(F)(F)F)c2)CC1,?,-,-72,18µM,-,-
Cc1c(NS(=O)(=O)c2cc(C(=O)NCc3ccco3)cc(Cl)c2Cl)c(=O)n(-c2ccccc2)n1C,-,-,-,?,-,-
CC(=O)OC1CC(C)N(C(=O)c2ccccc2)c2ccc(C)cc21 (stereo not given),?,-,-,?,-,-
COc1ccccc1CN(Cc1nc2ccccc2c(=O)[nH]1)C(=O)Nc1cccc(C)c1,3.3µM,8.9µM,-,3.7µM,?,-
C[C@]12C=CC(=O)C=C1CC[C@@H]1C2C(O)C[C@@]2(C)C1CC[C@]2(O)C(=O)COC(=O)CCC(=O)NC(CC(=O)O)C(=O)O (stereo not given in full),-,-,?,?,-,-
CC[n+]1c(C)sc2c(C)cc(C)cc21,23µM,-,-,?,-,-
O=C(Nc1cccnc1)c1ccc(S(=O)(=O)c2ccccc2)cc1,-,-,-,-,-,-
COc1ccc(-c2cc3nc(-c4ccccc4)cc(N4CCN(C(=O)c5ccsc5)CC4)n3n2)cc1,7.3µM,-,-,5.2µM,-,.
O=C(Nc1ccc(S(=O)(=O)NC2=NCCCCC2)cc1)c1ccc(Cl)c([N+](=O)[O-])c1,?,-,-96,23µM,-,-
CC(=O)Nc1ccc(Nc2nc3ccc(C)cc3n3nnnc23)cc1,6.5µM,-,.,6.5µM,-,.
O=C(c1ccc(Cl)cc1)C1CCN(C(=O)c2ccccc2)CC1,?,-,?,14.6µM,-,-
CN1CCN(S(=O)(=O)c2cccc(C(=O)Nc3cc(C(F)(F)F)ccc3N3CCCCC3)c2)CC1,?,-,-52,18µM,-,.
CCOc1ccc(S(=O)(=O)N2CCN(c3ccc(C)cc3C)CC2)c2ccccc12,.,-,.,.,-,.
Cc1cc(NC(=O)C2CCN(S(=O)(=O)c3ccc4[nH]c(=O)oc4c3)CC2)ccc1Br,?,-,.,?,?,.
CC(=O)c1cccc(S(=O)(=O)N2CCCC(c3nc(-c4ccc(C)o4)no3)C2)c1 (stereo not given),18.4µM,-,-,?,-,-
COc1ccc(-c2nc(C#N)c(NC(C)c3ccccc3)o2)cc1OC (stereo not given),?,-,?,16.4µM,-,-
COc1ccc(CCn2c(N)c(S(=O)(=O)c3cccs3)c3nc4ccccc4nc32)cc1OC,?,-,-55.0,?,-,-
CCCc1c(C)[nH]c2ccccc2c1=O,?,-,-,?,-,-
Cn1c(=O)c2c(-c3ccccc3)n(CCCO)cc2n(C)c1=O,-,-,.,-,-,.
COCCNc1nc(NCC2CCCCC2)c2sc(-c3ccccc3)cc2n1,14.6µM,-,-103.5,8.2µM,?,.
CCC(C)(C)C(=O)O[C@H]1C[C@@H](C)C=C2C=C[C@H](C)[C@H](CC[C@@H]3C[C@@H](O)CC(=O)O3)[C@H]21,-,-,-,21µM!,-,-
O=C(CNC(=O)c1ccco1)Nc1ccc(F)cc1,?,-,-,?,-,-
COc1ccccc1NC(=O)CN1CCN(CC(=O)Nc2cc(C)ccc2OC)CC1,-,-,-,-,-,-
COc1ccc2[nH]c(=O)c(CN(Cc3cccs3)Cc3nnnn3C(C)(C)C)cc2c1,?,-,-,23µM,-,-
SMILES,TDP1 cell CPT,HepG2 tox,IL1B secr inh,DT40 TDP1 no CPT,TGFb SMAD3 inh,ASM inhibitor
Cc1ccc(C(=O)OCC(=O)c2c[nH]c3ccccc23)cc1NC(=O)c1ccco1,?,-,?,21µM,-,-
O=C(COCc1cc(-c2ccc3c(c2)OCO3)on1)N1CCN(c2cccc(C(F)(F)F)c2)CC1,13µM,-,-,23µM!,?,-
CCC(CC)C(=O)Nc1nnc(SCC(=O)NC2CCCCC2)s1,-,-,-,-,-,-
C[C@H](c1ccccc1)N1C[C@H](COCc2ccccc2)Oc2cc(N3CCC[C@H]3CO)ccc2S1(=O)=O,?,.,-,?,.,.
CCCn1c(=O)c2ccccc2n2c(SCC(=O)NCc3cccs3)nnc12,?,-,-,14.6µM,-,-
NC(=O)c1ccsc1NC(=O)c1ccc(S(=O)(=O)N2CCCC2)cc1,?,-,-,?,-,-
COc1ccc(-c2nc(C#N)c(NCc3ccco3)o2)cc1,?,-,-,16µM,-,-
Cc1ccc(C)c(S(=O)(=O)N2CCCCC2CCNC(=O)C(=O)NC2CCCC2)c1 (stereo not given),?,-,-,16µM,?,-
CN(C(=O)COC(=O)c1ccc2ccccc2n1)C1CCS(=O)(=O)C1 (stereo not given),-,-,-,-,-,-
O=C(NC1(C(=O)NC2CCCCC2)CCCCC1)c1ccccn1,-,-,-,-,-,-
Cn1cc(/C=C(\NC(=O)c2ccccc2)C(=O)NCCCN2CCOCC2)c2ccccc21,-,-,-,-,-,-
Cc1nc2nc(CNC(=O)OC(C)(C)C)nn2c(C)c1CCC(=O)NCc1ccc(F)cc1,-,-,.,-,-,.
CC(C)(C)C(=O)NC1(C(F)(F)F)NC(=O)N(Cc2ccccc2)C1=O (stereo not given),-,-,-,-,-,-
CCOC(CNC(=O)CN1C(=O)COc2ccc(S(=O)(=O)N3CCOCC3)cc21)OCC,-,-,-,-,-,-
CCOc1c2ccc(C(=O)N[C@H](C)C3CCCCC3)cc2nn1CCOC,1.84µM,-,-,1.03µM,-,-
CSc1ncc(C(=O)N2CCN(c3cccc(C(F)(F)F)c3)CC2)c(C)n1,?,-,.,18µM,-,.
COc1ccc(/C=C2\CCc3c2nc2ccccc2c3C(=O)O)cc1OC,-,-,-,-,-,-
COc1ccc(OC)c(NC(=O)CSc2nnc(-c3ccco3)n2-c2ccccc2)c1,20.6µM,-,-,?,-,-
Cc1c2cnn(CC(=O)NCC(C)c3ccccc3)c(=O)c2c(C)n1Cc1cccc(Cl)c1 (stereo not given),-,-,.,?,-,.
O=C(O)c1ccccc1C(=O)OCC1CCC(=NO)CC1 (stereo not given),-,-,-,-,-,.
CCN(CC)S(=O)(=O)c1ccc(N2CCOCC2)c(NC(=O)c2ccc3c(c2)OCCO3)c1,16µM,-,-,21µM,-,-
COc1ccc(C2NC(=O)CCC2[N+](=O)[O-])cc1 (stereo not given),-,-,-,-,-,-
